# Assay results published in PubChem BioAssay AID504692 (The Scripps Research Institute Molecular Screening Center, 2011).
# The whole screen tested about 340,000 compounds, of which about 2,000 (0.59%) were called active. The sample holds actives, similar compounds and a random draw of the others, so the mix is not that of the screen. Values without a mark were called inactive. Rule as the data show it: active = activation mostly above about 9.5% (no sharp cut-off); inactive = mostly below about 7.6%.
# Molecular target: 5-hydroxytryptamine receptor 5A (Homo sapiens) (UniProt P47898)
# Test: activation of human 5-HT5A receptor – cell-based, luminescence, full-deck HTS, counter-screen for OPRM1-OPRD1 heterodimer agonist project, primary screen (AID 504692);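 also: 0% = cells with vehicle only and 100% = reference agonist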
# Settings: HTR5A agonist assay, at 9.3 µM, active compounds read high
# Chain of 5-hydroxytryptamine receptor 5A (Homo sapiens) (P47898 whole entry, looked up): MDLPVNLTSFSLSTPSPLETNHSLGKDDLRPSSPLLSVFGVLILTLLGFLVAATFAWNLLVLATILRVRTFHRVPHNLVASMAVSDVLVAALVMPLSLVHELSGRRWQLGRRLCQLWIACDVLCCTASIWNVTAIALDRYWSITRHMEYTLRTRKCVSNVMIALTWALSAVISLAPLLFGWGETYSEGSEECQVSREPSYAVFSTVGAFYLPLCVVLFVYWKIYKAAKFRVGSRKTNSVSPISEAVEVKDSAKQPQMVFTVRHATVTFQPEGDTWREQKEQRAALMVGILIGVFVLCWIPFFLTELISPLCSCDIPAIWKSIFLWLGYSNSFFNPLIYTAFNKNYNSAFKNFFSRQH
row,Structure (SMILES),activation
1,CCn1c(SCC(=O)N/N=C/c2ccccc2OCC(=O)O)nnc1-c1ccc(C(C)(C)C)cc1,-0.31%
2,COc1ccc(C2C(C(C)=O)=C(O)C(=O)N2CCc2c[nH]c3ccccc23)cc1 (configuration not stated),1.98%
3,CC(C)CC(=O)N/C(N)=N/c1nc2ccccc2s1,22% (active)
4,COc1ccc(C(CCN(Cc2ccc(OC)c(OC)c2)C(=O)CCl)c2ccccc2)cc1 (configuration not stated),44.4% (active)
5,CCc1cc2c(NC3CCCC3)ncnc2s1,0.57%
6,O=C(CNCc1cccs1)Nc1cc(S(=O)(=O)N2CCCC2)ccc1Cl,-2.05%
7,CC(C)(C)n1ncc2c(=O)n(Cc3ccc(Cl)cc3)cnc21,3.5%
8,Cc1ccccc1CN1CCN(CC(=O)NCc2ccccn2)C1=O,16.8% (active)
9,CSc1nc2sc3c(c2c(=O)[nH]1)CCc1ccccc1-3,12.1% (active)
10,CCC(C)[C@@H](C(=O)N1CCNCC1)n1cc(CCCCN)nn1 (some centres not stated),-1.58%
11,Cc1ccc(S(=O)(=O)NCCC(=O)NCc2ccc(Cl)cc2)cc1C,-0.86%
12,COc1ccc(Cl)cc1NC(=O)C(C)N1CCc2ccccc21 (configuration not stated),1.38%
13,CCOc1ncccc1C(=O)Nc1ccc2c(c1)OCCO2,0.83%
14,CCc1nn(CCCC(=O)Nc2ccc(C)cc2C)c(=O)c2cc3occc3n12,0.19%
15,Cc1cccc(N2CCN(C(=O)CCS(=O)(=O)c3ccc4c(c3)NC(=O)C(C)S4)CC2)c1C (configuration not stated),2.41%
16,CC(=O)COc1ccc2c(-c3ccccc3)cc(=O)oc2c1,15.1% (active)
17,CCOC(=O)c1[nH]c(C)c(C(=O)OCC(=O)N2c3ccccc3CC2C)c1C (configuration not stated),-1.22%
18,O=C(Nc1ccc2c(c1)OCO2)C1CC1(Cl)Cl (configuration not stated),12.7%
19,Cc1ccc(/C=C2\CCn3c2nc2cc(C(=O)O)ccc2c3=O)c(C)c1,14.2% (active)
20,CCOC(=O)N1CCC(Nc2c(NCCCN3CCN(c4ccc(OC)cc4)CC3)c(=O)c2=O)CC1,-0.13%
21,CCC(C)OC(=O)C(C)Oc1ccc(-c2ccccc2)cc1 (configuration not stated),3.02%
22,CCOc1ccc(C(=O)Nc2ccc(S(=O)(=O)Nc3cc(C)on3)cc2)cc1,5.44%
23,CCc1ccccc1N1C(=O)C2C3CC(=O)C(c4ccccc43)C2C1=O (configuration not stated),10.2% (active)

row,Structure (SMILES),activation
1,COc1cccc(OC)c1C(=O)N1CCN(Cc2cccnc2)CC1,3.95%
2,O=C(CCNS(=O)(=O)c1ccccc1C(F)(F)F)NCc1ccc2c(c1)OCO2,-3.01%
3,CCOc1cc(N2CCOCC2)c(OCC)cc1NC(=O)c1ccc(C)s1,0.66%
4,CC(=O)c1c(C)[nH]c(C(=O)OCC(=O)Nc2c(C)cccc2C)c1C,17.5% (active)
5,COc1c(O)cc2oc(-c3ccc(O)c(O)c3)cc(=O)c2c1O,-1.01%
6,COc1ccccc1CCNC(=O)c1cnccn1,2.02%
7,COc1ccccc1CNC(=O)COn1nnc2ccc(S(=O)(=O)N3CCOCC3)cc21,-2.13%
8,COc1cccc(OCC(=O)Nc2ccccc2C(N)=O)c1,18.3% (active)
9,Cc1ccc(C)c(N2CCN(S(=O)(=O)c3c(C)[nH]c(C)c3C(=O)N3CCCC3)CC2)c1,0.83%
10,CN(Cc1ccccc1)C(=O)c1cccc(C(=O)N(C)Cc2ccccc2)c1,-0.63%
11,O=C(NC1CC2CCCC(C1)N2C(=O)N1CCCCC1)C1CCCCC1 (configuration not stated),2.7%
12,COc1cccc2sc(N(CCCN(C)C)C(=O)CCS(=O)(=O)c3ccccc3)nc12,8.64%
13,CC(C)(C)C1C/C(=C/c2ccco2)C(=O)/C(=C/c2ccco2)C1 (configuration not stated),10.1% (active)
14,O=C(COc1ccccc1)N1CCN=C1SCc1cccc(F)c1,8.07%
15,O=C(COC(=O)c1ccccc1F)Nc1cc(S(=O)(=O)N2CCOCC2)ccc1N1CCCC1,-1.44%
16,O=C(CCl)NNc1cccc(Cl)n1,-8.59%
17,Cc1cccc(/C=N/NC(=O)CNc2cccc3ccccc23)n1,2.33%
18,Cc1cccc(C)c1NC(=O)Nc1ccccc1-n1ccnc1,2.52%
19,Cc1ccc(/C=N/NC(=O)C(NC(=O)c2ccccc2)c2n[nH]c(=O)c3ccccc23)cc1 (configuration not stated),3%
20,COc1ccc(C(=O)NC(C)c2nccs2)cc1OC1CCN(C(C)C)CC1 (configuration not stated),0.03%
21,CC(C=Cc1ccccc1)=NNS(=O)(=O)c1ccc([N+](=O)[O-])cc1,2.51%
22,CCSc1nc2sc3c(c2c(=O)[nH]1)CC(C)(C)OC3,2.29%
23,COc1cc2c(cc1OC)C1C(=O)c3cc(OS(C)(=O)=O)c(OC)cc3C1N(C)C2=O (configuration not stated),-2.76%

row,Structure (SMILES),activation
1,O=C(Nc1nc(-c2ccco2)c(-c2ccco2)s1)c1ccco1,5.45%
2,CCOC(=O)CC1=CC(=O)Nc2ccccc2N1,6.62%
3,CCSc1nc(-c2ccc(OC)cc2)cc(-c2ccc(OC)cc2)c1C#N,0.07%
4,COc1cccc(-n2c(SCC(=O)c3c[nH]c4ccccc34)nc3ccccc3c2=O)c1,-2.91%
5,CCc1c(Nc2ccccc2Cl)nc(N)[nH]c1=O,-3.6%
6,CC1CCN(S(=O)(=O)c2nnc(NC(=O)COc3ccccc3F)s2)CC1,18.1% (active)
7,CCc1ccc(NC(=O)CN2C(=O)COc3ccc(S(=O)(=O)N4CCCC4)cc32)cc1,0.59%
8,CCOC(=O)C1=C(CC)Nc2ccccc2N=C1N,2.67%
9,COc1cc2c(cc1NC(=O)COC(=O)/C=C/c1ccccc1)oc1ccccc12,1.5%
10,CCn1c2c(c3ccc(OC)cc31)CCCC2=O,2.01%
11,CC(C)(C)NC(=O)COC(=O)c1cc(Cl)ccc1[N+](=O)[O-],7.24%
12,Cc1cccc(N2CCN(C(C)C(=O)N3CCc4ccccc43)CC2)c1C (configuration not stated),7.68%
13,Cc1ccc2c(c1)C(c1ccccc1)N(C(=O)c1ccc(F)cc1)CC(=O)N2 (configuration not stated),-1.42%
14,CCCNC(=S)NC1CC2CCCC(C1)N2CC(C)C (configuration not stated),4.6%
15,Cn1c(CN2CCOCC2)nc2cc(NC(=O)c3ccc(Cl)cc3)ccc21,9.89%
16,CCCCCc1ccc(-c2ccc(C(=O)O)cc2)nc1,4.14%
17,O=S(=O)(Nc1ccccc1)c1ccc(NS(=O)(=O)c2cccs2)cc1,9.34% (active)
18,O=C(NCCCN1CCCC1=O)c1ccc(S(=O)(=O)Nc2ccccc2)cc1,-1.42%
19,COc1cc(SC#N)ccc1N=Cc1c(C)[nH]n(-c2ccc(C)cc2)c1=O,11.4% (active)
20,CN(CCc1ccccc1)c1ccc([N+](=O)[O-])cn1,2.92%
21,CCOC(=O)c1c(NC(=O)Cn2nc(C(F)(F)F)cc2C)sc2c1CCC2,12.1% (active)
22,O=C(Nn1cnnc1)c1cc(Cl)ccc1Cl,-1.93%
23,CN(Cc1cnccn1)C(=O)c1cc(COc2cccc(C(F)(F)F)c2)on1,0.68%

row,Structure (SMILES),activation
1,CC(C)CC(=O)NC(=S)NCc1ccccc1,-0.72%
2,CC(C)CCN1CCN(Cc2ccc(C(F)(F)F)cc2)CC1CCO (configuration not stated),-0.94%
3,O=S(=O)(c1cccc(-c2nnc(SC(F)F)n2-c2ccccc2)c1)N1CCCCC1,0.34%
4,COC(=O)c1c(-c2ccsc2)oc2ccc(-c3cc(OC)c(OC)c(OC)c3)cc12,6.62%
5,O=C(Nc1cccc(F)c1)[C@@H]1CCCN1,0.12%
6,Cc1ccc(SCCC(=O)Nc2cc(C)on2)cc1,-4.61%
7,COc1ccc(-n2nc3c(N4CCC(C(=O)NCc5ccccc5)CC4)nnc(C)c3c2C)cc1,-1.31%
8,Cc1ccc(Cc2cnc(N)s2)o1,-3.06%
9,COc1ccc(-c2ocnc2C(=O)Nc2ccc3c(c2)CCC3)cc1,16.5% (active)
10,Cc1cc(C(C)(C)C)oc1C(=O)N(CC(=O)NC1CCCC1)Cc1ccc(Cl)cc1,2.84%
11,O=C(NCCCO)c1cc2c([nH]c3ccccc32)c(-c2ccc(F)cc2)n1,1.16%
12,CCCCCCCCCCOC(=O)Cn1c(COc2ccc(C)cc2)[n+](C)c2ccccc21,9.74% (active)
13,COc1ccc(S(=O)(=O)Nc2cc(C)on2)cc1NC(C)=O,1.04%
14,CC(NC(=O)COc1ccc(-c2ccccc2)cc1)C1CCCO1 (configuration not stated),4.73%
15,O=C(CCS(=O)(=O)c1cccc2nsnc12)N1CCN(c2ccccc2F)CC1,5.73%
16,CCOC(=O)CSc1nc2ccc(C)cc2n2cnnc12,-0.67%
17,Cc1c(C(=O)OCC(=O)N(CCC#N)c2ccccc2)oc2c1ccc1ccccc12,53% (active)
18,CCc1cccc(C)c1NS(=O)(=O)c1c(C)nc2sccn2c1=O,0.59%
19,O=C(COC(=O)CSc1nnc(-c2ccc(Cl)cc2)o1)Nc1cc(Cl)cc(Cl)c1,0.33%
20,O=C(CC(Cc1ccccc1)C(=O)O)NCCc1ccc2c(c1)OCO2 (configuration not stated),0.52%
21,Nn1c(SCC(=O)Nc2nccs2)nnc1-c1ccco1,2.08%
22,Cc1onc(C(=O)Nc2ccc3c(c2)OCO3)c1[N+](=O)[O-],14.2% (active)
23,CN(CC(=O)Nc1ccc(S(=O)(=O)N2CCCC2)cc1)Cc1ccc(Cl)c(Cl)c1,-1.38%
